{"source": "PubChem BioAssay (EPA / NIEHS)", "note": "Where “and” joins values, the source holds several entries; their conditions need not be identical. Equal values may be shown once. Records with an inconclusive call do not appear. Calls of active or inactive are those of the source. Rule for the calls: active = hit-call score of the fitted dose curve at least 0.9, where 1 is the maximum; inconclusive = response in the unintended direction; inactive = score below 0.9."}
{"biological_target": "Glucocorticoid receptor (Homo sapiens) (UniProt P04150)", "sequence (P04150 whole entry, looked up)": "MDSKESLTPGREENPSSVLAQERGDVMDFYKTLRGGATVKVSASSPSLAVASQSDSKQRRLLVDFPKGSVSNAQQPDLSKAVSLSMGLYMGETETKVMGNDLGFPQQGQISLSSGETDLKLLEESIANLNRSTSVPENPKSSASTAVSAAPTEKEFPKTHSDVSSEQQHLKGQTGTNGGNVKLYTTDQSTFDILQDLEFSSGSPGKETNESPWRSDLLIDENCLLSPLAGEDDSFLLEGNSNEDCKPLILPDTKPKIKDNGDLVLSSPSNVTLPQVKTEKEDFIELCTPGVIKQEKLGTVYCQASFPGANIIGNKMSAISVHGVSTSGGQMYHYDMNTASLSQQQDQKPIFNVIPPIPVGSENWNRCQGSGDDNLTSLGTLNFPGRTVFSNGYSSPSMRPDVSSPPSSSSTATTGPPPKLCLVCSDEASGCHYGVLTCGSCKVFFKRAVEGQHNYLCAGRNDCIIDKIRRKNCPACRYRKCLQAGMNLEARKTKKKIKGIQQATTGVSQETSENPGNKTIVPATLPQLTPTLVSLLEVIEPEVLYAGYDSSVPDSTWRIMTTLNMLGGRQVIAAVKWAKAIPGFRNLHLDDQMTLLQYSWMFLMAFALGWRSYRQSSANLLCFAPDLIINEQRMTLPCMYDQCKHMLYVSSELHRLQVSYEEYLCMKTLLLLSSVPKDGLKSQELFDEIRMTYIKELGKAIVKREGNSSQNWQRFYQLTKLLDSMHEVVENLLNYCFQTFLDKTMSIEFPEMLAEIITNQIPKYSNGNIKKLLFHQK", "test": "NVS_NR_hGR: NovaScreen (NVS) Nuclear Receptor Binding Assay for human Glucocorticoid Receptor (GR) (AID 2283363)", "method": "NVS_NR_hGR is a biochemical, single-readout assay that uses extracted gene-proteins in a cell-free assay. Measurements were taken 16 hours after chemical dosing in a 96-well plate.NVS_NR_hGR is one of one assay component(s) measured or calculated from the NVS_NR_hGR assay. It is designed to make measurements of radioligand binding, a form of binding reporter, as detected with scintillation counting signals by Filter-based radiodetection technology.Data from the assay component NVS_NR_hGR was analyzed into 1 assay endpoint. This assay endpoint, NVS_NR_hGR, was analyzed in the positive analysis fitting direction relative to DMSO as the negative control and baseline of activity. Using a type of binding reporter, loss-of-signal activity can be used to understand changes in the binding as they relate to the gene NR3C1. Furthermore, this assay endpoint can be referred to as a primary readout, because the performed assay has only produced 1 assay endpoint. To generalize the intended target to other relatable targets, this assay endpoint is annotated to the nuclear receptor intended target family, where the subfamily is steroidal.\nBinding assays used specific radioligands (tritiated, iodinated) with non-radioactive competitive displacement ligands in agonist or antagonist protocols (as indicated) and various reference compounds and inhibitors to titrate specific binding to receptors and transporters. Most enzyme assays (CYPs, kinases, phosphatases, proteases, HDACs) used recombinant protein and specific substrates (fluorescence mostly, some colorimetric and radioactive) and inhibitors, followed by a biochemical separation of substrate and product. All assays for the biochemical HTS were initially run in duplicate at a single concentration (10 uM for CYP450 assays and 25 uM for all others). […] Each assay was run with positive and negative controls, and concurrent controls on every plate. The follow-up (secondary) screen tested active chemical-pairs in concentration series, as well as a few additional assays not tested in the primary screen, some selected negative inactives, and several cases re-run in the concentration series for confirmatory purposes."}
{"smiles": "CCCCCCCCCCCCOS(=O)(=O)O", "AC50": "11.6 µM (active) and 12.7 µM (active)"}
{"smiles": "O=c1oc2ccccc2c(O)c1C(CC(O)c1ccc(-c2ccc(Br)cc2)cc1)c1ccccc1", "note": "(stereo not given)", "AC50": "7.76 µM (active)"}
{"smiles": "CC(O)(CS(=O)(=O)c1ccc(F)cc1)C(=O)Nc1ccc(C#N)c(C(F)(F)F)c1", "note": "(stereo not given)", "outcome": "inactive"}
{"smiles": "Cc1cccc(OP(=O)(Oc2cccc(C)c2)Oc2cccc(C)c2)c1", "outcome": "inactive"}
{"smiles": "O=[N+]([O-])c1ccc(Cl)c([N+](=O)[O-])c1", "AC50": "4.52 µM (active)"}
{"smiles": "O=C1c2ccccc2C(=O)C1C(=O)C(c1ccccc1)c1ccc(Cl)cc1", "note": "(stereo not given)", "AC50": "3.72 µM (active)"}
{"smiles": "[Cl][Sn]([c]1ccccc1)([c]1ccccc1)[c]1ccccc1", "AC50": "3.31 µM (active)"}
{"smiles": "Cc1cc(C(C)(C)c2ccc(O)c(C)c2)ccc1O", "AC50": "1.82 µM (active)"}
{"smiles": "O=S1(=O)OC(c2cc(Br)c(O)c(Br)c2)(c2cc(Br)c(O)c(Br)c2)c2ccccc21", "AC50": "0.426 µM (active)"}
{"smiles": "CC(C=O)Cc1ccc2c(c1)OCO2", "note": "(stereo not given)", "outcome": "inactive"}
{"smiles": "CCOP(=O)(OCC)OC(=CCl)c1ccc(Cl)cc1Cl", "AC50": "25 µM (active)"}
{"smiles": "CCCCCCCCCCCCc1cccc(S(=O)(=O)O)c1", "AC50": "4.55 µM (active)"}
{"smiles": "O=C1C=CC(=O)c2ccccc21", "AC50": "4.63 µM (active)"}
{"smiles": "CCC[CH2][Sn]([Cl])([Cl])[CH2]CCC", "AC50": "3.88 µM (active)"}
{"smiles": "Cc1ccc2nc3sc(=O)sc3nc2c1", "AC50": "1.64 µM (active)"}
